Source: PubChem BioAssay
Hits are enriched below; roughly 3% of the tested compounds scored in any of these assays.
Hsp90 Hop PPI: qHTS Assay for Disrupters of an Hsp90 Co-Chaperone Interaction | AlphaScreen TPR2A-His6 binding biotin-Hsp90 C-terminal peptide | Hsp90 C-terminal peptide / TPR2A (Hop) interaction, human | 71,000 tested, 0.44% active | Potency, µM (titrated, usually from 57 µM); active means well fitted curve in either direction with a large enough effect; inconclusive means small, poorly fitted or top-dose-only effect, or another doubt
ERK AVP block: qHTS Assay for Inhibitors of the ERK Signaling Pathway using a Homogeneous Screening Assay | HEK293-V1b, vasopressin-stimulated pERK AlphaScreen | Potency, µM (doses to about 57.5 µM), hits mostly inhibitors | 72,000 tested, 0.99% active | AID 995, 2007; further: nearly all actives have a fitted effect of over 55% in size
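V1b-HEK293 cells; cpd 30 min 37C; 25 nM vasopressin 5 min; lyse 10 min; AlphaScreen beads 5 hr RT. Normalized to DMSO basal and 25 nM vasopressin; AC50 by Hill fit.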
Epigenetic mod: qHTS Assay for Epigenetic Modulators. 68,000 tested, 0.09% active. Potency, µM (highest dose often 46.1 µM). mouse C127i GFP locus derepression, cytometry, 30 h
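Derepression screen: silenced CMV-GFP reporter in murine C127i cells, 30 h compound incubation at 37 C, washed cells imaged by laser-scanning cytometer to enumerate GFP-expressing objects of 20 to 120 um.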
UbGFP stabilizer: Ubiquitin-GFP Assay. Ubiquitin-GFP reporter cells, proteasome inhibition, GFP fluorescence; response scale: untreated = 0%, 10 µM MG-132 = 100%. 67,000 tested, under 10 active. AID 526, 2006. Potency, µM (doses to about 45.9 µM), hits mostly activators; active means well fitted activation curve with a large enough effect, not every such curve was filed as active; inconclusive means small, poorly fitted or top-dose-only effect, or another doubt; inactive means no such curve, though single readings can be large or run the other way
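U2OS cells expressing ubiquitin(G76V)-GFP, seeded overnight in 0.5% FBS medium, then treated 4 hr at 37 C across 46 uM to 2.9 nM. GFP-positive cells counted by laser cytometry (488 ex/515 em); %activity scaled between basal and 10 uM MG-132.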
HBB splicing: qHTS Assay for Modulators of Hemoglobin Beta Chain Splicing | 65,000 tested, 0.06% active | HBB splicing reporter cell assay, activation; EGFP reporter with mutant IVS2-654 intron; response scale: normalised to 500 nM splice-correcting PNA | Potency, µM (series often up to 46.1 µM), hits mostly activators | AID 925, 2007
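Compounds were applied for 2 days to HeLa EGFP-654 cells, 500/well in Optimem with 2% FCS. The reporter's EGFP is disrupted by mis-splicing of beta-globin intron IVS2-654. Readout: summed well GFP fluorescence from 488 nm laser scanning; reference was 500 nM antisense […] 654 PNA.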
Tau filament bind: qHTS Assay for Tau Filament Binding. Microtubule-associated protein tau (Homo sapiens), P10636. recombinant tau filaments, thioflavin S fluorescence, 15 h; filaments grown with octadecylsulfate alongside compound. Potency, µM (titrated, usually from 57.1 µM). 71,000 tested, 2% active. AID 596, 2007;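 further: actives lower thioflavin S fluorescence by blocking filaments or displacing dye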
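Recombinant tau protein (human, 1 uM final) plus 30 uM ODS in HEPES pH 7.4 with NaCl, DTT and thioflavine S. Compound present from the start; fluorescence at 510 nm after 15 h, 37 C.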
Hsp90-TPR2A inh: Confirmation Concentration-Response Assay and Counterscreen for Disrupters of an Hsp90 Co-Chaperone Interaction | AlphaScreen TPR2A-His6 / biotin-Hsp90 peptide binding | AID 632, 2007 | 45 tested, 100% active | activity, negative = inhibition, % at 40 µM or 46 µM, hits read low | shares compounds with Hsp90 Hop PPI;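 active means compound lowering the Hsp90 and TPR2A binding signal, whether or not the linker counterscreen also flagged it as an artifact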
tau ThS displ: Tau ThS binding assay | shares compounds with Tau filament bind | recombinant tau filaments, Thioflavin S fluorescence displacement | 60 tested, 40% active | Potency, µM; calls by dose curve
aSyn ThS bind: Alpha-synuclein ThS binding assay; shares compounds with Tau filament bind; recombinant alpha-synuclein fibrils, ThS fluorescence displacement; Potency, µM; 60 tested, 40% active; calls by dose curve
Abeta ThS displ: Beta amyloid ThS binding assay | shares compounds with Tau filament bind | Abeta1-42 fibrillization, thioflavin S fluorescence, overnight 37 C | Potency, µM | 60 tested, 50% active | AID 956, 2007; calls by dose curve
Target sequence (P05067 whole entry, looked up): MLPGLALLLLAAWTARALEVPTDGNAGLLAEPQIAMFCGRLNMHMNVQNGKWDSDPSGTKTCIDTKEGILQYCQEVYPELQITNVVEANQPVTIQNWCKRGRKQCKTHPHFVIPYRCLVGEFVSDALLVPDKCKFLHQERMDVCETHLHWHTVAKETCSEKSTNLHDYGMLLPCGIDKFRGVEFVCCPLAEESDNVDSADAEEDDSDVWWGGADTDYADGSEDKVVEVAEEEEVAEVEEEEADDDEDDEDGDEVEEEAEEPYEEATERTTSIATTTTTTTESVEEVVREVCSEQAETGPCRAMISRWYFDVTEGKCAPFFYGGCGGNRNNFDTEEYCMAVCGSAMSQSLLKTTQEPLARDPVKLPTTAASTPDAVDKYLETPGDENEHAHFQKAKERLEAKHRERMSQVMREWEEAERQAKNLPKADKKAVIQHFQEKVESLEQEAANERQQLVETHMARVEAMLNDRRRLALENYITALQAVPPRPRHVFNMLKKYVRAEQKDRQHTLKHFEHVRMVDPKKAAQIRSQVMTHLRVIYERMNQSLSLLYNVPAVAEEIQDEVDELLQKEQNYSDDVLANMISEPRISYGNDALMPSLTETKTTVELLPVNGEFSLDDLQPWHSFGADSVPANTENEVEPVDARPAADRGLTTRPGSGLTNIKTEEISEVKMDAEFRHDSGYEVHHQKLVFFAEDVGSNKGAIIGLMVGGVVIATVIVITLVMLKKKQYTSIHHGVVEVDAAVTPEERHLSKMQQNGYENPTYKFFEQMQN
A number is an active result; i = inactive; ? = inconclusive; nt = no result shown; [ ] = another dose, or the depositor's remark. Unless noted, the call rests on the fitted dose curve; in most records, active means well fitted curve in the direction sought with a large enough effect; inconclusive means small, poorly fitted or top-dose-only effect, or another doubt; inactive means no such curve, though single readings can be large; an effect the other way counts as inactive or inconclusive.

SMILES | Hsp90 Hop PPI | ERK AVP block | Epigenetic mod | UbGFP stabilizer | HBB splicing | Tau filament bind | Hsp90-TPR2A inh | tau ThS displ | aSyn ThS bind | Abeta ThS displ
CCOC(=O)N/N=C1/C[C@@H](O)[C@@H](O)[C@@H]2[C@@H]3C(=O)N(C(C)(C)C)C(=O)[C@H]3CC[C@H]12 | nt | i[11.5 µM] | nt | nt | i[9.22 µM] | nt | nt | nt | nt | nt
Cc1ccc2nc(NC(=O)C3CCCN(S(=O)(=O)c4cccc5nonc45)C3)sc2c1 (stereo unspecified) | i | i | i | i | i | ? | nt | i | ? | i
O=C(/C=C\c1ccc(O)cc1)c1ccc(O)cc1O | i | ? | i | i | i | i | nt | nt | nt | nt
CCOC(=O)CCCCC(=O)c1[nH]c(=O)[nH]c1CSc1nc(C)cc(=O)[nH]1 | 1µM | i | i | i | i | i | -100[alpha-screen platform artifact] | nt | nt | nt
COc1ccc2c(c1)C(=NO)c1cc(OC)ccc1-2 | i | i | i | i | i[0.369 µM] | 4µM | nt | ? | ? | 4.1µM
CCOc1ccc(C(=O)CCNC(Cc2cnc[nH]2)C(=O)O)cc1 (stereo unspecified) | ? | i | i | i[9.17 µM] | i[0.0738 µM] | i[11.4 µM] | -93[alpha-screen platform artifact] | nt | nt | nt
CC(C)=CCC/C(C)=C/COc1c2ccoc2cc2oc(=O)ccc12 | ? | nt | i[9.22 µM] | i | nt | ? | nt | nt | nt | nt
O[C@@H](c1cc([C@@]23C[C@H]4CC[C@@H]2C[C@H](C4)C3)nc2c(Cl)cc(Cl)cc12)[C@@H]1CCCCN1 | i[11 µM] | i[11.5 µM] | i[9.22 µM] | i[9.17 µM] | i[9.22 µM] | i[11.4 µM] | nt | nt | nt | nt
O=C(NCCCn1ccnc1)Nc1ccc(Cl)c(Cl)c1 | 7.9µM | i | i | i | i | i | -98[alpha-screen platform artifact] | nt | nt | nt
Cn1c(=Nc2ccc(N3CCOCC3)cc2)ccc2ccccc21 | i | i | i | i | i | 2µM | nt | ? | i | i
Nc1nc(N)nc(-c2ccccn2)n1 | 7.9µM | i | i | i | i[0.369 µM] | i | -99[alpha-screen platform artifact] | nt | nt | nt
O=C(CSc1cccc2cccnc12)N1CCCC1 | 10µM | i | 0.63µM | i | i | i | -99[alpha-screen platform artifact] | nt | nt | nt
CCN1CCN(C(=O)N[C@H](C(=O)N[C@@H]2C(=O)N3C(C(=O)O)=C(CSc4nnnn4C)CS[C@@H]23)c2ccc(O)cc2)C(=O)C1=O | i | i | i | i | i | i | nt | nt | nt | nt
CCOc1ccc(C(C)=O)cc1N1C(=O)C2C3C=CC(C3)C2C1=O (stereo unspecified) | ? | i | i | i | i | i | nt | i | i | i
COCCn1c(=O)c(-c2ccc(F)cc2)nc2cnc(Oc3cccc(Cl)c3)nc21 | i | i | i[9.22 µM] | i | i | i | nt | nt | nt | nt
CCOC(=O)CCCCC(=O)c1[nH]c(=O)[nH]c1CN1CCOCC1 | 2.5µM | i | i | i | i | i | -99[alpha-screen platform artifact] | nt | nt | nt
Cc1nc(NC2CCCCC2)c2nc(-c3ccccc3)n(CCN3CCCCC3)c2n1 | i | ? | nt | i | i | i | nt | nt | nt | nt
COc1ccc(C(=N/O)/C(=N/O)c2ccc(OC)cc2)cc1 | i | i | i | i | i[9.22 µM] | i | nt | nt | nt | nt
OCc1ccnc2c(O)cccc12 | 3.2µM | i | i | i | i | i | -100[alpha-screen platform artifact] | nt | nt | nt
O=C(Nc1ccc(N2CCOCC2)cc1)Nc1ccc2nc(-c3ccco3)c(-c3ccco3)nc2c1 | ? | i | i | i | i | 0.79µM | nt | 1.2µM | 1.9µM | 1.2µM
CCOc1ccc(C(C)=O)cc1N1C(=O)C2C3C=CC(O3)C2C1=O (stereo unspecified) | i | i | i | i | i | i | nt | nt | nt | nt
N#Cc1cccc(-c2nc3cnc(N4CCOCC4)nc3n(C[C@H]3CCCO3)c2=O)c1 | i | i | i[9.22 µM] | i | i | i | nt | nt | nt | nt
COc1cc(N[C@@H](C)CCCN)c2ncccc2c1 | i | i | i | i | i | 5µM | nt | i | i | i
CCOC(=O)CCCCC(=O)c1[nH]c(=O)[nH]c1CSc1nc2ccccc2[nH]1 | 2.5µM | i | i | i | i | i | -100[alpha-screen platform artifact] | nt | nt | nt
Cc1cc(C)n(-c2nnc(C)c(=O)[nH]2)n1 | 1.6µM | i | i | i[9.17 µM] | i[0.0738 µM] | i[11.4 µM] | -100[alpha-screen platform artifact] | nt | nt | nt
CCOC(=O)c1c(C)[nH]c(C(=O)CN2CCOCC2)c1C | i | i | i | i | i | i | nt | nt | nt | nt
CC(C)c1cc(Nc2cccc(O)c2)cc(C(C)C)c1O | ? | 32µM | i | i | i | 7.9µM | nt | 4.9µM | 3.6µM | 3.5µM
COCCN(CCOC)S(=O)(=O)c1ccc(C(=O)Nc2nc(C)c(C(C)=O)s2)cc1 | i | i | i | i | i | i | nt | nt | nt | nt
